Outcome and AC50 data for three molecules are collected here from PubChem BioAssay (EPA / NIEHS).

Test [1] can be described thus: ATG_CRE_CIS: Attagene CIS-FACTORIAL HepG2 Assay for human cAMP Responsive Element (CRE) binding protein 3 (AID 2282926). As to conditions: HepG2 CRE cis-reporter, Attagene multiplexed mRNA; actives raise or lower the signal. The procedure, abridged:
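Multiplexed transcription-unit reporters transfected into HepG2; 24 h dosing; RT-PCR/capillary electrophoresis fluorescence read-out; bidirectional fit vs DMSO.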

Test [2] addresses CCAAT/enhancer-binding protein beta (Homo sapiens) (UniProt P17676). Put plainly: ATG_C_EBP_CIS: Attagene CIS-FACTORIAL HepG2 Assay for human CCAAT/Enhancer Binding Protein (C/EBP) beta (AID 2282927). As to conditions: HepG2 Attagene cis-factorial transcription factor reporter; actives raise or lower the signal. The method, boiled down: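 Transiently transfected HepG2 (MRTU library, endogenous TF-driven promoters); 24 h dosing; total RNA → oligo(dT) RT → PCR → 6-FAM primer extension → HpaI digest → CE; fit bidirectionally vs DMSO.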

Test [3] is described as follows: ATG_CMV_CIS: Attagene CIS-FACTORIAL HepG2 Assay for human CMV (Internal Marker) (AID 2282928).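 Note: endpoint acts as a background internal control marker rather than a target.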 As to conditions: HepG2 CMV promoter reporter, transcription factor profiling; actives raise or lower the signal. The method, boiled down: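 Cell system: HepG2, transiently transfected multiple reporter units under cis promoters. Exposure: 24 h. Detection: RT-PCR, FAM labeling, HpaI digestion, capillary electrophoresis. Analysis: bidirectional, DMSO baseline.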

Test [4] in a line: ATG_DR4_LXR_CIS: Attagene CIS-FACTORIAL HepG2 Assay for human Liver X Receptor (LXR), DR4 submotif (AID 2282929). The conditions noted are these: HepG2 Attagene DR4 cis-reporter, mRNA transcription; actives raise or lower the signal. The procedure, abridged:
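Endogenous factor activity at a DR4 cis-element is read as reporter mRNA in transiently transfected HepG2 cells. Exposure lasts 24 h; transcripts are amplified, fluorescently labelled and sized by capillary electrophoresis, with DMSO as baseline.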

Test [5] addresses Aryl hydrocarbon receptor (Homo sapiens) (UniProt P35869). Put plainly: ATG_Ahr_CIS: Attagene CIS-FACTORIAL HepG2 Assay for human Aryl Hydrocarbon Receptor (Ahr) (AID 2282930). The conditions noted are these: HepG2 AhR cis-factorial reporter transcription; actives raise or lower the signal. The method, boiled down: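 Read-out: reporter mRNA quantified by RT-PCR with fluorescent primer extension and capillary electrophoresis. Human HepG2 liver cells carried transfected cis-promoter reporter units and were exposed to chemical for 24 h; gain or loss fitted relative to DMSO.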

The nature of test [6]: ATG_AP_1_CIS: Attagene CIS-FACTORIAL HepG2 Assay for human Activator Protein 1 (AP-1) (AID 2282931). As to conditions: HepG2 Attagene cis-factorial AP-1 reporter mRNA; actives raise or lower the signal. The method, boiled down:
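Fluorescence of labelled PCR fragments separated by capillary electrophoresis gives reporter mRNA levels. HepG2 with transfected cis-regulated reporter units, 24 h exposure; DMSO serves as baseline for bidirectional curve fits.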

Test [7] is described as follows: ATG_AP_2_CIS: Attagene CIS-FACTORIAL HepG2 Assay for human Activator Protein 2 (AP-2) (AID 2282932). The conditions noted are these: HepG2 AP-2 cis-reporter, Attagene transcription factor profiling; actives raise or lower the signal. The method, boiled down:
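Multiplexed mRNA reporter assay in HepG2: cis-regulated units report endogenous factor activity after 24 h treatment. Fluorescence from capillary electrophoresis of RT-PCR products gives the signal, with DMSO as baseline.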

Test [8] is described as follows: ATG_BRE_CIS: Attagene CIS-FACTORIAL HepG2 Assay for human Bone Morphogenetic Protein (BMP) Response Element (BRE) (AID 2282933). The conditions noted are these: HepG2 BMP response element reporter, Attagene transcription factor profiling; actives raise or lower the signal. The method, boiled down:
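Endogenous transcription factor activity read in transiently transfected HepG2 cells after 24 h chemical exposure. Bidirectional curve fitting against DMSO; readout is reporter transcript level by RT-PCR with capillary electrophoresis of labelled products.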

Test [9] concerns the target Retinoic acid receptor alpha (Homo sapiens) (UniProt P10276). Put plainly: ATG_DR5_RAR_CIS: Attagene CIS-FACTORIAL HepG2 Assay for human Retinoic Acid Receptor Alpha (RARE), DR5 submotif (AID 2282934). The conditions noted are these: HepG2 Attagene cis-factorial RARE DR5 reporter, mRNA; actives raise or lower the signal. The method, boiled down:
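Read-out: DR5-driven reporter transcript measured by RT-PCR, 6-FAM primer extension, HpaI digest and capillary electrophoresis. Human HepG2 liver cells carry transiently transfected cis-element reporter constructs; dosing lasts 24 h. Gain or loss of signal fitted against DMSO baseline.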

The target in test [10] is Transcription factor E2F1 (Homo sapiens) (UniProt Q01094). Put plainly: ATG_E2F_CIS: Attagene CIS-FACTORIAL HepG2 Assay for human E2F Transcription Factor 1 (AID 2282935). The conditions noted are these: HepG2 Attagene cis-reporter, E2F reporter RNA transcripts; actives raise or lower the signal. The method, boiled down:
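Measures reporter transcript levels via RT-PCR with capillary electrophoresis detection in HepG2 cells harboring cis-regulated reporter units; 24 h post-dose; bidirectional curve fitting with DMSO as baseline.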

Test [11] in a line: ATG_E_Box_CIS: Attagene CIS-FACTORIAL HepG2 Assay for human Enhancer Box (E-box) (AID 2282936). As to conditions: HepG2 E-box cis-reporter transcription, actives raise or lower the signal. The method, boiled down: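 First, HepG2 cells receive multiple cis-regulated reporter constructs by transient transfection. Next, chemicals are applied for 24 h. Finally, reporter mRNA is quantified via RT-PCR and capillary electrophoresis, with DMSO as baseline.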

The nature of test [12]: ATG_M_61_CIS: Attagene CIS-FACTORIAL HepG2 Assay for M61 Transcription Factor (Internal Marker) (AID 2282937). As to conditions: HepG2 Attagene CIS-FACTORIAL M61 internal marker reporter; actives raise or lower the signal. The procedure, abridged: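 This endpoint serves as an internal background control within a multiplexed HepG2 cis-reporter panel. Cells are exposed for 24 h; reporter mRNA is amplified, fluorescently labelled and sized by capillary electrophoresis, with DMSO as negative control.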

Test [13] in a line: ATG_EGR_CIS: Attagene CIS-FACTORIAL HepG2 Assay for human Early Growth Response 1 (EGR1) (AID 2282938). The conditions noted are these: HepG2 Attagene CIS-FACTORIAL EGR reporter mRNA; actives raise or lower the signal. The procedure, abridged:
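HepG2, transient MRTU transfection (cis promoters), 24 h compound. RNA → RT (oligo-dT) → PCR → 6-FAM labelling → HpaI cut → CE fluorescence. Bidirectional fit, DMSO baseline.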

Test [14] is described as follows: ATG_M_19_CIS: Attagene CIS-FACTORIAL HepG2 Assay for M19 Transcription Factor (Internal Marker) (AID 2282939). As to conditions: HepG2 Attagene CIS-FACTORIAL M19 internal marker reporter; actives raise or lower the signal. The procedure, abridged:
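Internal marker readout, fitted in both directions against DMSO, from HepG2 cells carrying transfected cis-element reporter constructs; RT-PCR and capillary electrophoresis of reporter mRNA after 24 h exposure.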

A short description of test [15]: ATG_ERE_CIS: Attagene CIS-FACTORIAL HepG2 Assay for Estrogen Response Element (ERE) (AID 2282940). The conditions noted are these: HepG2 ERE cis-reporter, Attagene RNA transcript; actives raise or lower the signal. The method, boiled down:
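After 24 h compound treatment, RNA from transfected HepG2 cells was reverse-transcribed, reporter cDNA PCR-amplified, FAM-labelled, HpaI-cut and resolved by capillary electrophoresis. ERE-driven cis reporter transcripts reflect endogenous factors; gain or loss scored against DMSO.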

A short description of test [16]: ATG_Ets_CIS: Attagene CIS-FACTORIAL HepG2 Assay for human Erythroblast Transformation Specific (ETS) (AID 2282941). The conditions noted are these: HepG2 ETS cis-reporter transcription, actives raise or lower the signal. The procedure, abridged: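 After transient cis-reporter transfection, HepG2 cells receive test chemical for 24 h. Reporter mRNA levels, measured by RT-PCR and capillary electrophoresis fluorescence, are analysed bidirectionally relative to the DMSO baseline.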

Test [17] has as its target Hepatocyte nuclear factor 3-beta (Homo sapiens) (UniProt Q9Y261). Put plainly: ATG_FoxA2_CIS: Attagene CIS-FACTORIAL HepG2 Assay for human Forkhead box A2 (FOXA2) (AID 2282942). As to conditions: HepG2 cis-reporter transcription factor activity, 24 h; actives raise or lower the signal. The method, boiled down: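 Cells: HepG2, transient multiplex reporter transfection. Exposure 24 h. Detection: reporter-specific RT-PCR, fluorescent labelling, restriction digest, capillary electrophoresis. Analysis: bidirectional curve fit, DMSO as negative control.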

A short description of test [18]: ATG_FoxO_CIS: Attagene CIS-FACTORIAL HepG2 Assay for human Forkhead box O (FoxO) (AID 2282943). As to conditions: HepG2 Attagene cis-reporter, FoxO element, mRNA; actives raise or lower the signal. The procedure, abridged: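 Read-out: fluorescence of 6-FAM-labelled reporter cDNA fragments resolved by capillary electrophoresis. Transiently transfected HepG2 cells were dosed for 24 h; activity fitted in both directions relative to DMSO controls.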

A short description of test [19]: ATG_GATA_CIS: Attagene CIS-FACTORIAL HepG2 Assay for human GATA Binding Protein (AID 2282944). As to conditions: HepG2 GATA cis-element reporter, Attagene multiplex mRNA; actives raise or lower the signal. The procedure, abridged:
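Reporter transcripts from a GATA cis-regulated unit, among multiplexed reporters in transfected HepG2 cells, were measured by RT-PCR with capillary electrophoresis after 24 h dosing. Induction or loss scored relative to DMSO.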

Test [20] can be described thus: ATG_GLI_CIS: Attagene CIS-FACTORIAL HepG2 Assay for human Zinc Finger Protein GLI1 (AID 2282945). The conditions noted are these: HepG2, Attagene cis-factorial reporter mRNA, GLI element; actives raise or lower the signal. The method, boiled down: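 Transiently transfected HepG2 cells report endogenous transcription factor activity via cis-element-driven reporter units. After 24 h compound exposure, reporter mRNA was measured by RT-PCR with capillary electrophoresis; bidirectional fitting against DMSO baseline.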

Active and inactive are the calls of the source. Rule for the calls: active = hit-call score of the fitted dose curve at least 0.9, where 1 is the maximum; inactive = score below 0.9.

CCAAT/enhancer-binding protein beta (Homo sapiens), sequence (P17676 whole entry, looked up): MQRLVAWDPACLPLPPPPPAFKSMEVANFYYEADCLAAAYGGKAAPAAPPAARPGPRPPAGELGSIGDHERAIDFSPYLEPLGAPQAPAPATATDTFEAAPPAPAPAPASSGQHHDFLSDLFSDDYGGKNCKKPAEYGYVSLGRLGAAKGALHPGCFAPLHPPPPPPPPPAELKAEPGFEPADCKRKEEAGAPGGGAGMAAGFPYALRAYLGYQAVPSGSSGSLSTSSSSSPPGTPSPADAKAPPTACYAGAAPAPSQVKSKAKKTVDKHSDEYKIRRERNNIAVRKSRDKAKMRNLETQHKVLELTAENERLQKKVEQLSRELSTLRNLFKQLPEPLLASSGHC
Hepatocyte nuclear factor 3-beta (Homo sapiens), sequence (Q9Y261 whole entry, looked up): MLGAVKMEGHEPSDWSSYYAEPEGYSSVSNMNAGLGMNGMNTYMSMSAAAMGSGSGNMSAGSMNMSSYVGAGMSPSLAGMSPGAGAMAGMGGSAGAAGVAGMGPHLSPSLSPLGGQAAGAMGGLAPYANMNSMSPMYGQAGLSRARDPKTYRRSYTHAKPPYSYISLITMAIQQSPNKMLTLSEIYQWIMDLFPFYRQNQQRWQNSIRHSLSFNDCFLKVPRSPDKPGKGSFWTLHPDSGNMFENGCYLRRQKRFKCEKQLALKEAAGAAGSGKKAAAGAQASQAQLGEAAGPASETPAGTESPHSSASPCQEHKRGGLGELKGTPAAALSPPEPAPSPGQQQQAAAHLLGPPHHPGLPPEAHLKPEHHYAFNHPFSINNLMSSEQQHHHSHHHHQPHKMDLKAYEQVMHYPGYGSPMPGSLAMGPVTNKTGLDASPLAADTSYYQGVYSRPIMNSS
Retinoic acid receptor alpha (Homo sapiens), sequence (P10276 whole entry, looked up): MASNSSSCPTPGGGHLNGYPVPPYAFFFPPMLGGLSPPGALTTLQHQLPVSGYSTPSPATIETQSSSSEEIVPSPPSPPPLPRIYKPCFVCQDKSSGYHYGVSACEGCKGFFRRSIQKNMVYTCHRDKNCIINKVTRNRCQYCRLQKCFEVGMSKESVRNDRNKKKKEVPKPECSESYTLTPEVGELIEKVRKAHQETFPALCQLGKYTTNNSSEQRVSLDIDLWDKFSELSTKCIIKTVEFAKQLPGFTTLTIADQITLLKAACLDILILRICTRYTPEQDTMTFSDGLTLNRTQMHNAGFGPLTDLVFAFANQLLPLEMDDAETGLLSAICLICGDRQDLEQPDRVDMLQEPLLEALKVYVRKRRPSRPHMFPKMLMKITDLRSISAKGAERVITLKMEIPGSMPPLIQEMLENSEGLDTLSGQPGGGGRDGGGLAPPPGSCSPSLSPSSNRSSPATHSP
Transcription factor E2F1 (Homo sapiens), sequence (Q01094 whole entry, looked up): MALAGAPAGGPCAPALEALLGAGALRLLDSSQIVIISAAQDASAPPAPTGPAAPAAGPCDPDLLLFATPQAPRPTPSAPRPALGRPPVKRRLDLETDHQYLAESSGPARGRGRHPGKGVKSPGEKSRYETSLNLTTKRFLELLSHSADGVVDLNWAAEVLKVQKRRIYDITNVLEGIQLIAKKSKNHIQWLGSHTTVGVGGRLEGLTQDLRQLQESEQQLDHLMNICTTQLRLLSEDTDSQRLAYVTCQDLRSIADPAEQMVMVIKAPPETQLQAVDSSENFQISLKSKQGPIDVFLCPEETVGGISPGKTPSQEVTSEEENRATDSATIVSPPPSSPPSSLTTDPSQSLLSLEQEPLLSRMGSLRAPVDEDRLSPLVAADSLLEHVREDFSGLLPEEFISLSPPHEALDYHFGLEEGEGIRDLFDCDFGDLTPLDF
Aryl hydrocarbon receptor (Homo sapiens), sequence (P35869 whole entry, looked up): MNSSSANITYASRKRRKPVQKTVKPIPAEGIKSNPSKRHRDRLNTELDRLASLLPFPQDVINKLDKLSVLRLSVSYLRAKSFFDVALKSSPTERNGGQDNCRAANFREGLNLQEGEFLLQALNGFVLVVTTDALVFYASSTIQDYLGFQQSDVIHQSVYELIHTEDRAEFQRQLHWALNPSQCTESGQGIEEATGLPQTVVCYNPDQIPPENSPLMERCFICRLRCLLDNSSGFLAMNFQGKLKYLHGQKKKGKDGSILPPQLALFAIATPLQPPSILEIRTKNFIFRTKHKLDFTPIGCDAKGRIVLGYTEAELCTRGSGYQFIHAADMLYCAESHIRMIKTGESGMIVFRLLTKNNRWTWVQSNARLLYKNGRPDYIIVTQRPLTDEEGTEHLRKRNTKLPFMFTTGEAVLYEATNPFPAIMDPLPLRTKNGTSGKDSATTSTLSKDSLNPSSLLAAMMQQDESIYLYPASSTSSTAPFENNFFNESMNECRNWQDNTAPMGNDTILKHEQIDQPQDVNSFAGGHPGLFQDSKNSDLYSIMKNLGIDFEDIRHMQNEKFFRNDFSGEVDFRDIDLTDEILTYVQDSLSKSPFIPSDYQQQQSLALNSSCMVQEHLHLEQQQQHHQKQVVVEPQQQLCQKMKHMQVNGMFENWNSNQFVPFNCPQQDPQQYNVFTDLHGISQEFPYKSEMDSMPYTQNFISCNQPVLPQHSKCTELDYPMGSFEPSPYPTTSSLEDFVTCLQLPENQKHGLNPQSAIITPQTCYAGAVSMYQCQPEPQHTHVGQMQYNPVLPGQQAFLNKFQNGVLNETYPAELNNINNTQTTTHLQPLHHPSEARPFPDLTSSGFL

Take `O=NN1CCCC1`: the result in test [1], in test [2], in [3], in [4], in [5] and in test [6] was inactive. For the same molecule, the molecule was called inactive in test [7], in test [8], in test [9], in test [10], in test [11] and in test [12]. Further, the result in test [13], in test [14], in [15], in [16], in test [17] and in test [18] was inactive. In addition, the call in test [19] and in test [20] was inactive.
`N#Cc1ccc(O)cc1`: the call in test [1], in test [2], in [3], in test [4], in test [5] and in [6] was inactive. The molecule was called inactive in test [7], in test [8], in test [9], in [10], in test [11] and in [12]. Moreover, the molecule was called inactive in [13], in test [14], in test [15], in test [16], in [17] and in test [18]. Besides, the call in test [19] and in [20] was inactive.
On to `O=S(=O)(c1ccc(O)cc1)c1ccc(O)cc1`, for which the call in test [1], in test [2], in test [3], in test [4], in [5] and in [6] was inactive. For the same molecule, the result in [7], in test [8], in [9], in test [10], in [11] and in test [12] was inactive. The molecule was classed as inactive in test [13], in [14], in test [16], in test [17], in test [18] and in [19]. For the same molecule, in test [20], the molecule was called inactive. In test [15], the AC50 was 1700 nM (active).
